Growth data for 9 compounds are collected here from PubChem BioAssay (NCI).

Some test systems named below: SK-MEL-2 melanoma; EKVX NSCLC; SN12C renal; UO-31 renal; TK-10 renal; A498 renal; CCRF-CEM leukemia; MOLT-4 leukemia; SR leukemia; RPMI-8226 leukemia; OVCAR-8 ovarian; OVCAR-5 ovarian; OVCAR-4 ovarian; SK-OV-3 ovarian; IGROV1 ovarian; OVCAR-3 ovarian; HS 578T breast; NCI/ADR-RES ovarian.
Common to all, as to experiment: NCI-60 one-dose screen, 48 h (100 = growth as untreated, 0 = no growth, -100 = all killed)
What all share (conditions): 10 µM unless noted

The structures appear in SMILES notation. This is part of a sample that, as a whole, favours compounds with a hit. Of some 83,000 tested, about 20% had one in any assay.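 Cells were grown in 96-well plates and exposed to the test compound at a single concentration for 48 hours; results are reported as percent growth, with values below 10 considered active.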 Unmarked numbers belong to inactive results. Active and inactive are the calls of the source.

As to `[2H]c1nc(Nc2ncc(F)c(-c3cc(F)c4nc(C)n(C(C)C)c4c3)n2)c([2H])c([2H])c1CN1CCN(CC)CC1`, the growth in the test with SK-MEL-2 melanoma is 70.5%; with EKVX NSCLC, 55%; in the test on SN12C renal, 47.8%; with UO-31 renal, 23.1%; with TK-10 renal, 35.1%; in the test on A498 renal, 44.2%. The growth with CCRF-CEM leukemia was 27.2%; in the test with MOLT-4 leukemia it was 15.4%; with SR leukemia, 11.7%; in the test with RPMI-8226 leukemia, 34.7%; in the test on OVCAR-8 ovarian it was 74.3%; with OVCAR-5 ovarian it was 49.8%. For the same compound, the growth in the test on OVCAR-4 ovarian is 66.1%; in the test with SK-OV-3 ovarian, 35.7%; in the test with IGROV1 ovarian, 39.1%; in the test on OVCAR-3 ovarian, 73.1%; in the test with HS 578T breast, 29.9%; with NCI/ADR-RES ovarian, 71%.

On to `Cc1cc(-c2ccccc2)nc2ccccc12`, for which the growth in the test with SK-MEL-2 melanoma was 109%; in the test on EKVX NSCLC, 81.1%; in the test on SN12C renal it was 104%; in the test with UO-31 renal, 77%; with TK-10 renal, 135%; in the test on A498 renal it was 106%. For the same compound, the growth in the test on CCRF-CEM leukemia is 84.9%; in the test with MOLT-4 leukemia, 91.5%; in the test on SR leukemia, 97.1%; in the test on RPMI-8226 leukemia it was 83.3%; with OVCAR-8 ovarian, 98.1%; in the test with OVCAR-5 ovarian, 115%. Further, the growth in the test with OVCAR-4 ovarian was 90.1%; in the test on SK-OV-3 ovarian, 74.9%; with IGROV1 ovarian, 92.5%; with OVCAR-3 ovarian it was 105%; in the test with HS 578T breast, 97.3%; in the test on NCI/ADR-RES ovarian it was 102%.

On to `N#Cc1c(N)nc(Cl)c(C#N)c1C(=O)c1ccccc1`, for which the growth in the test with SK-MEL-2 melanoma is 19.4%; in the test with EKVX NSCLC it was 87.8%; in the test on SN12C renal, 35.7%; in the test with UO-31 renal, 32.4%; in the test with TK-10 renal, 48.6%; in the test on A498 renal, 108%. The growth in the test with CCRF-CEM leukemia was 10.2%; in the test on MOLT-4 leukemia it was 19.7%; in the test with SR leukemia, -17.6% (active); with RPMI-8226 leukemia, -17.6% (active); in the test on OVCAR-8 ovarian, 36.8%; with OVCAR-5 ovarian, 91.2%. The growth in the test with OVCAR-4 ovarian is 96.7%; with SK-OV-3 ovarian it was 74.5%; in the test on IGROV1 ovarian it was 32.1%; in the test with OVCAR-3 ovarian it was 50.4%; in the test with HS 578T breast it was 71%; in the test with NCI/ADR-RES ovarian, 81.4%.

As for `CCN(CC)CCC(C(=O)O)(c1ccccc1)c1ccccc1`, the growth is 112% in the test on SK-MEL-2 melanoma; 96.1% in the test with EKVX NSCLC; 103% in the test on SN12C renal; 89.1% in the test with UO-31 renal; 97.9% with TK-10 renal; 102% in the test with A498 renal. In addition, the growth in the test on CCRF-CEM leukemia was 96.6%; in the test with MOLT-4 leukemia, 89.4%; in the test with SR leukemia, 95.7%; with RPMI-8226 leukemia it was 104%; in the test with OVCAR-8 ovarian, 113%; with OVCAR-5 ovarian, 106%. The growth is 102% with OVCAR-4 ovarian; 92% in the test on SK-OV-3 ovarian; 102% in the test on IGROV1 ovarian; 110% with OVCAR-3 ovarian; 95.3% in the test with HS 578T breast; 97.8% with NCI/ADR-RES ovarian.

For the compound `O=C(O)c1cccc(S(=O)(=O)c2ccccc2)c1`, the growth with SK-MEL-2 melanoma is 104%; in the test with EKVX NSCLC, 92.6%; in the test with SN12C renal, 102%; in the test with UO-31 renal it was 96.1%; in the test with TK-10 renal it was 93.2%; in the test with A498 renal it was 98.5%. In addition, the growth in the test on CCRF-CEM leukemia was 103%; in the test on MOLT-4 leukemia, 99.6%; in the test on SR leukemia it was 97.1%; in the test on RPMI-8226 leukemia, 103%; with OVCAR-8 ovarian it was 112%; with OVCAR-5 ovarian, 99%. Also, the growth was 102% with OVCAR-4 ovarian; 116% in the test with SK-OV-3 ovarian; 100% in the test with IGROV1 ovarian; 107% in the test on OVCAR-3 ovarian; 91.6% with HS 578T breast; 104% in the test with NCI/ADR-RES ovarian.

`COc1cc(/C=C2/Oc3cc4occc4c(OC)c3C2=O)ccc1OCC(=O)Nc1ccncc1`: the growth is 102% in the test with SK-MEL-2 melanoma; 97.4% in the test with EKVX NSCLC; 104% in the test on SN12C renal; 70.3% in the test on UO-31 renal; 127% in the test on TK-10 renal; 111% in the test with A498 renal. Also, the growth is 103% in the test on CCRF-CEM leukemia; 110% with MOLT-4 leukemia; 102% in the test with SR leukemia; 91.4% in the test on RPMI-8226 leukemia; 104% in the test with OVCAR-8 ovarian; 113% in the test with OVCAR-5 ovarian. Besides, the growth is 111% in the test with OVCAR-4 ovarian; 93.1% with SK-OV-3 ovarian; 96.3% in the test on IGROV1 ovarian; 99.8% in the test with OVCAR-3 ovarian; 95.1% with HS 578T breast; 107% in the test on NCI/ADR-RES ovarian.

As to `COC(=O)c1ccc(NC(N)=NCC(C)(C)COc2ccc(C(F)(F)F)cc2)nc1`, the growth in the test with SK-MEL-2 melanoma was 79.9%; in the test on EKVX NSCLC it was 45.5%; with SN12C renal, 51.3%; in the test on UO-31 renal, 41.1%; in the test with TK-10 renal, 53.9%; with A498 renal, 74.2%. The growth is 15.7% in the test with CCRF-CEM leukemia; 9.32% (active) with MOLT-4 leukemia; -32.3% (active) in the test with SR leukemia; 10.9% with RPMI-8226 leukemia; 52.2% in the test on OVCAR-8 ovarian; 72% with OVCAR-5 ovarian. Besides, the growth in the test on OVCAR-4 ovarian is 40.6%; with SK-OV-3 ovarian it was 106%; in the test on IGROV1 ovarian, 21.3%; in the test on OVCAR-3 ovarian it was 50%; in the test with HS 578T breast, 86.3%; in the test on NCI/ADR-RES ovarian, 44.6%.

As for `CC(C)C(=O)Nc1nc2c(s1)CCCc1ccn(S(=O)(=O)c3ccccc3)c1-2`, the growth in the test on SK-MEL-2 melanoma is 83.7%; with EKVX NSCLC, 88.2%; in the test on SN12C renal, 105%; in the test with UO-31 renal, 77.1%; in the test on TK-10 renal, 83.6%; with A498 renal, 110%. The growth is 87.2% in the test with CCRF-CEM leukemia; 78% with MOLT-4 leukemia; 84.3% in the test on SR leukemia; 87.5% with RPMI-8226 leukemia; 101% in the test with OVCAR-8 ovarian; 99.2% with OVCAR-5 ovarian. The growth with OVCAR-4 ovarian is 104%; in the test on SK-OV-3 ovarian it was 87.4%; with IGROV1 ovarian it was 107%; in the test with OVCAR-3 ovarian it was 107%; in the test on HS 578T breast it was 101%; with NCI/ADR-RES ovarian, 94.2%.

On to `Cc1cc(SCc2ccc(Cl)cc2Cl)nc(SCc2ccc(Cl)cc2Cl)n1`, for which the growth was 103% in the test on SK-MEL-2 melanoma; 88.5% in the test with EKVX NSCLC; 112% in the test with SN12C renal; 97.5% with UO-31 renal; 94.9% with TK-10 renal; 98.7% in the test on A498 renal. For the same compound, the growth is 108% in the test on CCRF-CEM leukemia; 104% in the test on MOLT-4 leukemia; 105% in the test with SR leukemia; 103% in the test on RPMI-8226 leukemia; 104% in the test with OVCAR-8 ovarian; 97.8% in the test with OVCAR-5 ovarian. Moreover, the growth was 88.2% in the test with OVCAR-4 ovarian; 116% in the test with SK-OV-3 ovarian; 99.5% with IGROV1 ovarian; 102% in the test on OVCAR-3 ovarian; 102% in the test with HS 578T breast; 99.4% with NCI/ADR-RES ovarian.
